Inconclusive results are not listed. Active and inactive are the calls of the source. How the source made its calls: active means hit-call score of the fitted dose curve at least 0.9, where 1 is the maximum; inactive means score below 0.9.

In this test the target is human ROCK1 AGC Kinase, ROCK1 (gene 6093) (UniProt Q13464). The test is described as follows: ERF_FR_ENZ_hROCK1: Eurofins (ERF) Enzymatic Radiometric [Km ATP] KinaseProfiler LeadHunter Assay for human ROCK1 AGC Kinase. The procedure: ERF_FR_ENZ_hROCK1 is a biochemical, single-readout assay that uses extracted gene-proteins in a cell-free assay. Measurements were taken 0.33 hour after chemical dosing in a 96-well plate. See ROCK1 Human AGC Kinase Enzymatic LANCE Assay [Km ATP], Cerep.ERF_FR_ENZ_hROCK1 is an assay component calculated from the ERF_FR_ENZ_hROCK1 assay. It is designed to measure enzyme activity using a type of enzyme reporter as detected by fluorescence intensity with LANCE technology.Data from the assay component ERF_FR_ENZ_hROCK1 was analyzed at the assay endpoint, ERF_FR_ENZ_hROCK1, in the positive analysis fitting direction relative to DMSO as the negative control and baseline of activity. Using a type of enzyme reporter, loss-of-signal activity can be used to understand changes in enzymatic activity as they relate to gene ROCK1. To generalize the intended target to other relatable targets, this assay endpoint is annotated to the kinase intended target family, where the subfamily is serine/threonine kinase.
Sequence of human ROCK1 AGC Kinase, ROCK1 (gene 6093) (Q13464 whole entry, looked up): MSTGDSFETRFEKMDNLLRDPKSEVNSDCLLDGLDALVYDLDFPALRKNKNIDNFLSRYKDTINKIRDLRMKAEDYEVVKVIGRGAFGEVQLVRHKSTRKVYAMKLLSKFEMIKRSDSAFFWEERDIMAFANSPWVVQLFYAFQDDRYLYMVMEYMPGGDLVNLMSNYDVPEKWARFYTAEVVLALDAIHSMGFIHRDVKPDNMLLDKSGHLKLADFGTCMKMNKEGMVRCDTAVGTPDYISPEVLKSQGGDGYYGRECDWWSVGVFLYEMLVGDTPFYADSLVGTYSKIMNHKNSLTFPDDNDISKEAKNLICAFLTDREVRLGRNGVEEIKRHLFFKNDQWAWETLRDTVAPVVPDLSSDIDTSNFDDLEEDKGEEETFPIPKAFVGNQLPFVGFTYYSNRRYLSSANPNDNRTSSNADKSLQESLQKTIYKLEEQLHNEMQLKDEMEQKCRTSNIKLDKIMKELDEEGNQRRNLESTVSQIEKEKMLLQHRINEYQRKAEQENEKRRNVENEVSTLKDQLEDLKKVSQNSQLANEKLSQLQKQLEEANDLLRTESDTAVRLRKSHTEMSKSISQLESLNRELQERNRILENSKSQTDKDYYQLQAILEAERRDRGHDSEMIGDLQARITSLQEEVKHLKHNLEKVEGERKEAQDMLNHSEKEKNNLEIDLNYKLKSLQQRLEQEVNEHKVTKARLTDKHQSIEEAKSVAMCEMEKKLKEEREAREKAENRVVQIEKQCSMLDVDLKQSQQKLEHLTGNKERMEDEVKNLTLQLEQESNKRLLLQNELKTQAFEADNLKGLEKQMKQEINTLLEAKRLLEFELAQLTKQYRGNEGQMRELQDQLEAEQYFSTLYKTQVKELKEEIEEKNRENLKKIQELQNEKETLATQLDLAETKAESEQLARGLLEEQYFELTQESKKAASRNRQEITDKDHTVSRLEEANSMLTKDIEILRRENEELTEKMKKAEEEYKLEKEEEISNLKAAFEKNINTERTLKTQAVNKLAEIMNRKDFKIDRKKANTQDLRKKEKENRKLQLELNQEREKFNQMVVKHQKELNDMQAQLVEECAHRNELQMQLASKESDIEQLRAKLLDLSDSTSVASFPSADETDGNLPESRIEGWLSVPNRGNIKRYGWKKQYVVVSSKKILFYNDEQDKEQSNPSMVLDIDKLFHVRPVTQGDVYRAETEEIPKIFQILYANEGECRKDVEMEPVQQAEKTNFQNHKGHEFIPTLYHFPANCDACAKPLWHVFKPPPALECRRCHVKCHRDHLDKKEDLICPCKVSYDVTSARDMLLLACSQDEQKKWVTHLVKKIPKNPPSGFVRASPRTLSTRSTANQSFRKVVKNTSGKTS
ROCK-I (h) is incubated with 8 mM MOPS pH 7.0, 0.2 mM EDTA, 30 uM […], 10 mM MgAcetate and [gamma-33P]-ATP (specific activity and concentration as required). The reaction is initiated by the addition of the Mg/ATP mix. After incubation for 40 minutes at room temperature, the reaction is stopped by the addition of phosphoric acid to a concentration of 0.5%. […]
As for `COc1cc(CCC(=O)CC(=O)CCc2ccc(O)c(OC)c2)ccc1O`, the molecule was classed as inactive.

`O=C(/C=C/c1ccc(O)cc1)CC(=O)/C=C/c1ccc(O)cc1`: the result was inactive.
